Screening data from PubChem BioAssay.
Only some compounds are listed: those with a hit (about 14% of all), similar ones and a draw of the others.
Giardia FBPA inh: Giardia lamblia aldolase inhibition; purified Giardia FBPA; Potency, µM (top dose mostly 59.6 µM), without a hit: top-dose activity, negative = inhibition, most hits filed as inhibitors; actives 0.71% (n = 290,000); further: potency means the concentration at half of the fitted maximal effect; nearly all actives have a fitted effect of over 55% in size
Target sequence (A8B2U2 whole entry, looked up): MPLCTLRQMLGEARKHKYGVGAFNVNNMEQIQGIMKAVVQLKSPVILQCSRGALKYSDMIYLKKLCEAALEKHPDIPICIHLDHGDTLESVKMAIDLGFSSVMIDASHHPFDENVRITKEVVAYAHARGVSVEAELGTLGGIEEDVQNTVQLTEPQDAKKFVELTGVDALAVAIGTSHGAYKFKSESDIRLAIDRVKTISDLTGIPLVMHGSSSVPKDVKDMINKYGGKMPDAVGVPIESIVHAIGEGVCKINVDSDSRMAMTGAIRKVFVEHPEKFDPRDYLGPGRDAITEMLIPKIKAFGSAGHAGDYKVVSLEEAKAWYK
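Giardia FBPA (40 nM reagent) was preincubated 10 min at RT with compound (up to 57.5 uM final), then substrate plus GAPDH/TPI/NAD/arsenate coupling system with diaphorase/resazurin was added; resorufin fluorescence (525/598 nm) was read after 20 min.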
Pf growth 48h: P. falciparum growth inhibition at 48 hours (one generation); Potency, µM (doses to about 28.7 µM), for inactives: at the highest dose activity change, negative = inhibition, actives largely listed as inhibitors; actives 5.9% (n = 310,000); P. falciparum luciferase growth in erythrocytes, 48 h; further: potency means the concentration at half of the fitted maximal effect
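Erythrocytes infected with P. falciparum carrying an integrated firefly luciferase reporter (2% hematocrit, 0.1% parasitemia final) were exposed to compounds in RPMI 1640 with 0.5% Albumax at 37 C, 5% CO2. Growth inhibition was scored as reduced luminescence.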
HCMV antiviral: blocks human cytomegalovirus replication; HFF cells, HCMV-luciferase reporter, 72 h; hits give low values; activity change, negative = inhibition, % at 57.5 µM; actives 4.5% (n = 410,000); AID 1259415; in the data active means activity change below about -60%; inconclusive means no clear call, values can overlap the other calls; inactive means above about -39%
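HFF cells seeded 16 h at 37C, treated with compounds, infected with luciferase-reporter HCMV at MOI 1 PFU/cell; luciferase read at 72 h post infection, normalized to buffer-only and Salinomycin controls.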
Pf growth 96h: P. falciparum growth inhibition at 96 hours. P. falciparum luciferase reporter growth, 96 h. Potency, µM (titrated, usually from 28.7 µM), inactives show at the top dose activity change, negative = inhibition, hits mostly inhibitors. actives 6.9% (n = 320,000). AID 504834; further: potency means the concentration at half of the fitted maximal effect
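Compounds incubated with erythrocytes infected by luciferase-expressing P. falciparum (2% hematocrit, 0.05% parasitemia final) for 96 hours, 37 C in 5% CO2. Growth inhibition scored as decreased luciferase luminescence.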
Sm TGR block: blocks Schistosoma mansoni thioredoxin glutathione reductase | purified TGR, DTNB reduction, TNB absorbance 405 nm | Potency, µM (top dose mostly 114 µM), for the others: at the highest dose activity change, negative = inhibition, usual class: inhibitors | actives 3% (n = 360,000); further: potency means the concentration at half of the fitted maximal effect; nearly all actives have a fitted effect of over 60% in size
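First, TGR (20 nM dispensed) and NADPH were mixed with compound. Second, a 15 min room-temperature incubation followed. Third, further NADPH and then DTNB were added to start the reaction. Finally, TNB absorbance was monitored kinetically.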
Starred values were filed as active, the others as inactive; i = inactive; u = inconclusive; x = no result shown. Unless noted, the call rests on the fitted dose curve; in most records, active means well fitted curve in the direction sought with a large enough effect; inconclusive means small, poorly fitted or top-dose-only effect, or another doubt; inactive means no such curve, though single readings can be large; an effect the other way counts as inactive or inconclusive. On the % scale 0 is the no-effect control and ±100 the full control effect.

SMILES	Giardia FBPA inh	Pf growth 48h	HCMV antiviral	Pf growth 96h	Sm TGR block
N#Cc1nc(COc2ccc(F)cc2)oc1NCCCn1ccnc1	5.2%	-24.9%	-28.4	12.9%	-13.2%
C/C(=N\NC(=O)c1cccc2ccccc12)c1ccccn1	9.6%	u	-96.2*	2.08µM*	0.0%
COC(=O)c1c(NC(=O)c2c(-c3ccccc3Cl)noc2C)sc2c1CCC2	-3.5%	x	-13.3	2.08µM*	-1.3%
COc1ccc(-c2nc(NC(=O)C3CC(=O)N(Cc4ccco4)C3)sc2C)cc1 (stereo not given)	x	11.7µM*	-15.9	u	-5.2%
c1ccc(-c2c[n+]3c(n2-c2ccccc2)SCC3)cc1	3.1%	1.65µM*	-35.7	0.415µM*	-28.0%
COc1ccccc1NC(=S)N(Cc1cccnc1)Cc1ccccc1Cl	-4.1%	u	-14.8	u	6.3%
N#C/C(=C\C=C\c1ccccc1)C(=O)NCc1ccco1	-3.1%	u	u	14.7µM*	x
C#CCNC(=O)C1=C[C@H](c2csc3ccccc23)C[C@H](OCc2ccc(CO)cc2)O1	-4.9%	u	-21.4	u	0.0%
CSc1ccc(/C=C(/Sc2nnc(-c3ccccc3)o2)C(=O)O)cc1	5.5%	7.3%	-68.6*	22.6%	-0.5%
Cn1nnc2c(NCCc3ccccc3)ncnc21	x	x	-35.2	x	4.0%
COc1ccc(-c2cn(CCC(=O)O)c(C)n2)cc1	x	5.5%	8.6	60.5%	-5.2%
O=C(CCC(=O)Nc1ccc(F)cc1)N/N=C/c1ccc(Br)cc1	-1.1%	-7.3%	25.6	3.7µM*	-10.5%
CCN(C(=O)COC(=O)c1cccnc1Nc1ccccc1F)C1CCS(=O)(=O)C1 (stereo not given)	21.4%	152.8%	9.5	159.0%	-12.7%
O=C(C(=Cc1ccccc1)CN1CCCCC1)c1ccccc1	x	x	-75.7*	x	x
Cc1cc(NC(=O)C2CC(=O)N(c3ccccc3C)C2)no1 (stereo not given)	13.8%	16.1%	0.3	11.7µM*	-4.9%
COc1cccc(NC(=O)/C=C/c2ccco2)c1	-22.9%	306.3%	15.9	257.9%	10µM*
COc1ccc(N2C(=O)CSC23C(=O)N(CC(N)=O)c2ccccc23)cc1 (stereo not given)	x	x	24.4	x	5.2%
O=C(Nc1ncccn1)c1ccc(Cl)c([N+](=O)[O-])c1	13.2%	u	48.2	8.4%	-10.3%
COCCCNC(=O)C(=O)Nc1cc2c3c(c1)CCN3C(=O)CC2	10.2%	15.3%	42.6	13.8%	-13.4%
Cc1cccc(/C=C(\C(=O)O)c2ccc(S(=O)(=O)N3CCCC3)s2)c1	x	x	-15.3	x	x
CCOC(=O)c1c(NC(C)=O)c2c3c(sc2n1Cc1cc(C)ccc1C)CCCC3	x	x	7.0	x	3.7%
Cn1c(Cc2cccs2)nnc1SCC(=O)Nc1ccc(C(N)=O)cc1	x	1.1%	19.7	u	0.8%
COc1cccc(CNC(=O)C(=O)NCC2OCCCN2S(=O)(=O)c2cc(C)ccc2C)c1 (stereo not given)	x	u	u	u	-0.5%
C/C(=N\NC(=O)c1cc(-c2cccs2)nc2ccccc12)c1ccccn1	u	u	-100.6*	u	7.8%
COc1ccc(CC(=O)Oc2ccc(Br)cc2F)cc1S(=O)(=O)N1CCOCC1	x	11.3%	-5.0	21.4%	-24.2%
SMILES	Giardia FBPA inh	Pf growth 48h	HCMV antiviral	Pf growth 96h	Sm TGR block
CCCn1c(SCC(=O)c2cc(OC)ccc2OC)nc2c1c(=O)n(C)c(=O)n2C	-1.8%	8.7%	10.2	10.9%	-7.2%
COc1cc([C@@H]2Oc3cc(C4Oc5cc(O)cc(O)c5C(=O)[C@H]4O)ccc3O[C@H]2CO)ccc1O (stereo not given in full)	x	10.4µM*	x	13.1µM*	44.7µM*
CCN(CC)C(=O)CSc1nc2cc3c(cc2c(=O)n1Cc1ccc2c(c1)OCO2)OCO3	-2.1%	u	u	x	1.3%
O=C(Nc1nc(-c2ccccn2)cs1)c1ncc(Cl)c(Cl)c1Cl	0.1%	u	-6.4	13.1µM*	-1.2%
Cc1ccc(S(=O)(=O)Nc2ccc3c4c(cccc24)CC3)c(C)c1	x	x	-69.8*	x	x
CC1CCN(c2oc(-c3ccc(COc4ccccc4)o3)nc2C#N)CC1	x	x	-26.1	x	11.1%
COc1ccc(OC)c(CCNC(=O)Cn2nc(C)c3c(C)n(-c4ccc(C)cc4)nc3c2=O)c1	5.4%	-16.8%	-91.8*	u	-27.3%
CCN(CC(=O)Nc1ccc([N+](=O)[O-])cc1OC)c1ccccc1	x	u	9.5	9.28µM*	-13.6%
